Bioassay records from PubChem BioAssay.
RE007 growth inh = less growth of the S. pombe RE007 Vpr strain; S. pombe RE007 Vpr strain, BacTiter-Glo ATP luminescence, 24 h; Potency, µM (series often up to 92.2 µM), without a hit: top-dose activity change, negative = less growth, usual class: inhibitors; hit rate 0.21% among 360,000; AID 651644; active = well fitted falling curve with a large enough effect; inconclusive = small, poorly fitted or top-dose-only effect; inactive = no such curve, though single readings can be large or run the other way; also: nearly all actives have a fitted effect of over 50% in size
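Fission yeast RE007 carrying one integrated HIV-1 vpr copy, seeded at OD 0.01 in PMG+AL medium with 23 nL pinned compound. Grown 24 h at 30 degrees; viability read by BacTiter-Glo luminescence after 5 min.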
TbPYK inhibitor = inhibitors of Trypanosoma brucei pyruvate kinase; Potency, µM (top dose mostly 76.8 µM), inactives show top-dose activity, negative = inhibition, hits mostly inhibitors; TbPYK enzyme, Kinase-Glo Plus ATP luminescence, 45 min; hit rate 0.12% among 410,000; also: nearly all actives have a fitted effect of over 50% in size
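Glycolytic pyruvate kinase of T. brucei was incubated with substrate, test compound and 130 uM ADP for 45 minutes at room temperature. Luminescent Kinase-Glo Plus signal was measured after 10 minutes.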
Sm TGR inh = S. mansoni TGR enzyme inhibition | Q962Y6 | purified TGR, DTNB reduction, TNB absorbance 405 nm | Potency, µM (series often up to 114 µM), for the others: at the top dose activity change, negative = inhibition, actives largely listed as inhibitors | hit rate 3% among 360,000 | AID 485364; also: nearly all actives have a fitted effect of over 60% in size
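First, TGR (20 nM dispensed) and NADPH were mixed with compound. Second, a 15 min room-temperature incubation followed. Third, further NADPH and then DTNB were added to start the reaction. Finally, TNB absorbance was monitored kinetically.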
LmPK inhibitor = blocks Leishmania mexicana pyruvate kinase activity | hit rate 0.37% among 290,000 | Potency, µM (top dose mostly 57.5 µM), inactives show at the highest dose activity change, negative = inhibition, hits mostly inhibitors | purified LmPK, Kinase-Glo ATP luminescence, 1 h | Q27686
Target sequence (Q27686 whole entry, looked up): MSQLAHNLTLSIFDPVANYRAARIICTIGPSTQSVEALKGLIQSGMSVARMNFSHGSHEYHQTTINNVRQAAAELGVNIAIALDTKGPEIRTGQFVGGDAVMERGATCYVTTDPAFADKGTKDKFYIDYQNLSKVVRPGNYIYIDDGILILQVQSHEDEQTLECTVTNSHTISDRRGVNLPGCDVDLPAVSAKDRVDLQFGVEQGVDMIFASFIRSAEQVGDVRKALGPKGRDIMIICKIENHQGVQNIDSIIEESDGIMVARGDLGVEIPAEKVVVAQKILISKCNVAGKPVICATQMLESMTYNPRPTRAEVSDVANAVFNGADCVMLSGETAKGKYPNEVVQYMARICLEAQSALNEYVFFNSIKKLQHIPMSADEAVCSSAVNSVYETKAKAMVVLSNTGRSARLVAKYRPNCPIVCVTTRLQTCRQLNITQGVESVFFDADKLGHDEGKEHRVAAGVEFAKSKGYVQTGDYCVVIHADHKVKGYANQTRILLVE
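ATP generated from ADP (0.1 mM) and PEP (0.5 mM) by 0.1 nM LmPK over 1 h at room temperature (pH 7.2 imidazole buffer) was detected by coupled luciferase luminescence. Values were normalized to uninhibited and no-enzyme wells.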
Numbers without * were called inactive; ? = inconclusive; . = no result given; [ ] = another dose, or the depositor's remark. A selection: hits, their analogues and other compounds. The true share with any hit is near 3%. Unless noted, calls follow the shape of the dose curve; as a rule, active = well fitted curve in the direction sought with a large enough effect; inconclusive = small, poorly fitted or top-dose-only effect, or another doubt; inactive = no such curve, though single readings can be large; an effect the other way counts as inactive or inconclusive. % is scaled to controls: 0 for no effect and ±100 for the full control effect; potency is read from the fitted curve at half-maximal effect.

SMILES	RE007 growth inh	TbPYK inhibitor	Sm TGR inh	LmPK inhibitor
CCc1nnc(NC(=O)c2nc(S(=O)(=O)Cc3cccc(C)c3)ncc2Cl)s1	-17%	-10%	16µM*	-2%
CCOC(=O)c1c(C)nc2sc3c(c2c1-c1ccc(OC)cc1)NC(c1ccccc1)NC3=O (stereo not drawn)	26%	-4%	-1%	5%
O=c1[nH]c2cc3c(cc2cc1CN(Cc1nnnn1CC1CCCO1)C1CCCC1)OCO3 (stereo not drawn)	40%	4%	25µM*	1%
CCN(CC)c1ccc(NC(=O)c2sc3ccccc3c2Cl)cc1	.	-11%	-2%	.
COc1ccc2sc(C)[n+](C)c2c1	3%	-21%	4%	4%
O=[N+]([O-])c1ccc(/C=C/C2=NN(c3ccccc3)C(c3ccco3)C2)o1 (stereo not drawn)	-19%	-19%	40µM*	-3%
C#CC[N+](C)(C)CC#Cc1ccc(Cl)cc1	3%	-14%	40µM*	-2%
Cc1cc(SCC(=O)c2ccc(O)c(O)c2)nc2ccccc12	5%	-6%	2.8µM*	5%
O=C1OC2C(O)C(O)OC2C1O (stereo not drawn)	.	-8%	.	.
O=C1c2ccc([N+](=O)[O-])cc2S(=O)(=O)N1Cc1ccccc1	?	2%	18µM*	3%
O=c1c2c3nc4ccccc4nc3n(/N=C/c3ccco3)c2ncn1CCC1=CCCCC1	-16%	-9%	13µM*	7%
CCc1nnc(SC(CC)C(=O)Nc2ccc(OC)c(Cl)c2)c2cc3occc3n12 (stereo not drawn)	.	-2%	5%	.
Cc1ccc2nc(NC(=O)CSc3cc(C)[nH]c(=O)n3)sc2c1	.	1%	7%	.
COC(=O)[C@@H]1[C@@H](C(=O)OC)C2(c3ccccc3-c3ccccc32)N(c2ccc(Cl)cc2)N1C#N	5%	-2%	2.8µM*	3%
CCOc1ccc2[nH]c(=O)c(CN(Cc3nnnn3Cc3ccco3)C3CCCCC3)cc2c1	3%	-7%	5.6µM*	24%
COc1ccc(C2c3cccn3CCN2S(=O)(=O)c2ccc([N+](=O)[O-])cc2)cc1 (stereo not drawn)	.	0%	?	.
Cc1ccc(NC(=O)c2ccoc2C)cc1C	-21%	-24%	3%	14µM*
O=C(NC(=S)Nc1ccc(N2CCCCC2)cc1)c1ccco1	-7%	1%	16µM*	-3%
COc1ccc(NC(=O)N2CCc3ccccc32)cc1	?	?	-14%	13µM*
O=C(O)c1ccc(S(=O)(=O)N[C@@H](Cc2ccc(O)cc2)C(=O)O)cc1	.	.	45µM*	.
CNc1ccc(Br)cc(C(=O)/C=C/c2ccc(OC)cc2)c1=O	-7%	-15%	11µM*	1%
Cn1c(=S)c2[nH]c(SCCN)nc2n(C)c1=O	-19%	-11%	.	.
Nc1nc(Nc2ccc(Cl)cc2)nc2ccccc12	?	5%	0%	18µM*
O=C(CCc1ccccc1)NC(=S)Nc1ccccc1Br	?	-2%	?	3%
CC(C)NC(NC(=O)Cc1ccccc1)C(Cl)(Cl)Cl (stereo not drawn)	-21%	4%	9%	-1%
SMILES	RE007 growth inh	TbPYK inhibitor	Sm TGR inh	LmPK inhibitor
CCCOc1ccc(C2Nc3cccc4cccc(c34)N2)cc1	0%	-24%	14µM*	-1%
Cc1cc(NC(=O)c2ccccc2F)n(-c2nc3ccccc3[nH]2)n1	18%	1%	5%	1%
O=C(/C=C/c1ccco1)Nc1sc2c(c1C(=O)O)CCC2	-26%	-8%	40µM*	-10%
COc1ccc(/C=C2\SC(=O)NC2=S)cc1OC	-21%	-8%	18µM*	-3%
O=C(CO)NCCCOc1cccc(CN2CCCCC2)c1	.	-7%	.	.
Cc1ccc(-c2nc3ccccc3nc2-c2ccccc2)cc1	5%	0%	12%	2%
CC1CCN(C(c2ccc(N(C)C)cc2)c2nnnn2C(C)(C)C)CC1 (stereo not drawn)	-2%	?	5.6µM*	-2%
COc1ccccc1Cn1c(C)c(C(=O)NCCC#N)sc1=O	-3%[18.4 µM]	7%	.	.
O=C(/C=C/NNC(=O)c1ccccc1)c1ccc(Br)cc1	-4%	-9%	1%	6%
Cc1ccc(-c2cc(NC(=O)CCl)n(-c3ccccc3)n2)cc1	?	?	?	9%
CCOc1ccc(/C=C/C(=O)Nc2sc3c(c2C(=O)OC)C(C(=O)OC)CC3)cc1 (stereo not drawn)	.	?	-1%	.
CN1CCN(C(CNC(=O)C(=O)Nc2ccc(Cl)cc2)c2cccnc2)CC1 (stereo not drawn)	.	5%	-2%	.
CCN1C(=O)[C@H]2[C@@H](c3ccc(-c4ccc(OC)cc4)c(OC)c3)N[C@@](C)(C(=O)OC)[C@H]2C1=O	10%	0%	-30%	.
COc1cc2c(cc1OC)C(c1ccc(-c3ccc(Cl)c(Cl)c3)o1)=NCC2	32µM*	-28%	?	13µM*
Cc1cccc(N2CCN(c3ncnc4c3nc3n4CCCCC3)CC2C)c1 (stereo not drawn)	.	-5%	6%	.
Cc1ccc(S(=O)(=O)c2cn(CC(=O)Nc3ccc4c(c3)OCO4)c3ccc(C)cc3c2=O)cc1	.	-6%	-14%	.
Cc1ccc(NC(=O)N2CCC(N3CCN(Cc4ccccc4)C(=O)C3=O)CC2)cc1Cl	.	-2%	-3%	.
O=S(=O)(c1ccccc1)N1N=C(c2ccc(Cl)cc2)CC1c1ccco1 (stereo not drawn)	-8%	-1%	40µM*	.
COC(=O)c1ccc(CSc2nc3ccccc3c(=O)n2CC(C)C)o1	-6%	-7%	-19%	1%
COC(=O)[C@]12CCCCC=C1N(Cc1ccc3c(c1)OCO3)C(=O)[C@H](CC(=O)NCCC(C)C)C2	0%	.	.	.
O=C(O)CCCNc1cc(N2CCN(C3CCCCC3)CC2)c2noc3c2c1C(=O)c1ccccc1-3	.	-3%	0%	.
NC(=O)CN1C(=O)/C(=c2\sc3nc(=O)c(Cc4ccccc4)nn3c2=O)c2ccccc21	-3%	?	0.35µM*	-3%
Nc1ccc2c(c1)OC1(CCCCC1)O2	-4%	-9%	14µM*	-1%
O=S(=O)(c1ccccc1)c1nc(-c2ccco2)oc1NCc1ccccc1	-15%	0%	35µM*	4%
COc1ccc(C(O)(CCc2ccccc2)CCN2CCCCC2)cc1 (stereo not drawn)	-25%	-10%	2.8µM*	8%
SMILES	RE007 growth inh	TbPYK inhibitor	Sm TGR inh	LmPK inhibitor
CN(CCOc1ccc(Cl)cc1)C(=O)c1cc(-c2ccco2)nc2ccccc12	6%	0%	11µM*	.
CCOC(=O)c1ccc(N=c2sc(C(=O)OC)cc(=O)n2-c2ccc(C(=O)OCC)cc2)cc1	-2%	2%	9%	-2%
CN1CCCCC1(C)C(=O)NCc1ccc(F)cc1 (stereo not drawn)	5%	-9%	.	.
NC(=O)C1CCCN(C(=O)c2[nH]c(C(F)(F)F)nc2-c2ccccc2)C1 (stereo not drawn)	0%	3%	.	.
COc1cc(CN2CCC(C(=O)NC3CCCC3)CC2)cc(OC)c1O	-1%	7%	8.9µM*	-3%
Cc1ccc(N2C(=O)CC(Sc3ccccc3C(=O)O)C2=O)cc1 (stereo not drawn)	10µM*	-2%	13µM*	3%
COC(=O)c1scc(C)c1NC(=O)/C=C/C(=O)O	6%	-5%	1.4µM*	-13%
CCOC(=O)C1=C(C)N=c2s/c(=C3/C(=O)Nc4ccccc43)c(=O)n2C1c1ccc(C)cc1 (stereo not drawn)	-7%	-10%	20µM*	-15%
O=C1C=CC(c2c[nH]c3ccccc23)CC1 (stereo not drawn)	7%	?	.	.
